Inconclusive results are not listed. A call without a number means that no potency is given here. Calls of active or inactive are those of the source. Calls come from the whole dose curve; as a rule, active = well fitted activation curve with a large enough effect in the repeat runs; inconclusive = weak or mixed curves; inactive = flat fitted curve, though single readings scatter. Positions of bridges follow the written chain, without caps; N, C: chain ends. Non-standard residues stand in square brackets, D forms with d. Residues, ends and D or L forms follow the SMILES beside them. hArg = N=C(N)NCCCC[C@H](N)C(=O)O; Mpa = O=C(O)CCS
molecular target: Nuclear receptor subfamily 1 group I member 2 (Homo sapiens) (UniProt O75469); experiment: Human pregnane X receptor (PXR) activation by small molecules, qHTS assay (AID 1346985); settings: DPX-2 HepG2 CYP3A4-luciferase, 24 h; series mostly up to 38.3 µM; note: nearly all actives have a fitted effect of over 40% in size
From the text: National Center for Advancing Translational Sciences [NCATS]
NIH Chemical Genomics Center [NCGC]
U.S. Environmental Protection Agency [EPA]
National Institutes of Environmental Health Sciences [NIEHS]
National Toxicology Program [NTP]
The Pregnane X receptor (PXR), a ligand activated nuclear receptor plays a critical role in the regulation of genes involved in drug metabolism and transporters. Activation of PXR may be involved in the unwanted adverse drug-drug interactions. […] Therefore, identification of compounds with the potential for PXR activation can be of importance in improving the efficacy of drugs with less toxicity and avoiding drug-drug interactions.
DPX-2 (Puracyp, Inc.) cell lines, used for screening against human PXR activation has HepG2 cells co-transfected with a PXR response element and a luciferase construct containing CYP3A4 promoter. Increase in luciferase activity can be used to identify the compounds that activate the PXR pathway.
DPX-2 cells were dispensed at 2,000 cells per well in 5uL of assay medium into white, solid-bottom 1536-well plates using a Multidrop Combi dispenser (Thermo Scientific). The assay plates were incubated at 37C for 5hr before transferring 23nL of test compounds dissolved in DMSO and positive control via Pintool station (Wako). The assay plates were incubated at 37C for 24hr. Then 5ul One-Glo assay reagent (Promega) was added to each plate by a Flying Reagent Dispenser (FRD, Aurora Discovery) and following 30 min incubation at room temperature, luciferase activity was quantified on a ViewLux plate reader (Perkin Elmer).
Potency is the fitted concentration of half-maximal effect.

Structure (SMILES)	Potency
N[C@@H](Cc1ccc(O)cc1)C(=O)O	inactive
CC(=O)O[C@@H]1CC2CCC1(C)C2(C)C (stereo not given in full)	inactive
CCC(=O)c1c(O)cc(O)cc1O	inactive
CN1C[C@@H]2C[C@H]1CN2c1cc2c(cc1F)c(=O)c(C(=O)O)cn2C1CC1	inactive
N[C@@H](CSCCCO)C(=O)O	inactive
N#CCC(=O)NN	inactive
CC(C)Cn1cnc2c1c(=O)n(C)c(=O)n2C	inactive
NCc1ccc(S(N)(=O)=O)cc1	inactive
O=S(=O)(O)c1ccc2c(N=Nc3ccc(S(=O)(=O)O)c4ccccc34)c(O)c(S(=O)(=O)O)cc2c1	inactive
CC(C)OC(=O)OCOP(=O)(CO[C@H](C)Cn1cnc2c(N)ncnc21)OCOC(=O)OC(C)C	inactive
Cn1c(=O)c2[nH]c(Br)nc2n(C)c1=O	inactive
CC(C)=CCC[C@@](C)(O)[C@H]1CC=C(C)CC1	inactive
CC1(C)O[C@H]2CC(=O)OC[C@]23[C@H]2CC[C@@]4(C)[C@H](c5ccoc5)OC(=O)[C@H]5O[C@]54[C@]2(C)C(=O)C[C@@H]13	inactive
Cc1c(NC(=O)c2cccnc2)c(=O)n(-c2ccccc2)n1C	inactive
CC1=C(C(=O)O)N2C(=O)[C@@H](NC(=O)[C@H](N)c3ccccc3)[C@H]2SC1	inactive
CCCC(=O)Nc1ccc(OCC(O)CNC(C)C)c(C(C)=O)c1 (stereo not given)	inactive
CN(C)CC/C=C1/c2ccccc2COc2ccc(CC(=O)O)cc21	inactive
CC(=O)Nc1ccc(OC(=O)c2ccccc2OC(C)=O)cc1	inactive
CC(C)(C)NC[C@H](O)COc1cccc2c1CCCC2=O	inactive
CC(C)NCC(O)c1ccc2ccccc2c1 (stereo not given)	inactive

Structure (SMILES)	Potency
NC(=O)[C@@H]1CSSCCC(=O)N[C@@H](CCCCN=C(N)N)C(=O)NCC(=O)N[C@@H](CC(=O)O)C(=O)N[C@@H](Cc2c[nH]c3ccccc23)C(=O)N2CCC[C@H]2C(=O)N1 ([Mpa][hArg]GDWPC-NH2; disulfide 1-7)	inactive
CCOC(CN1CCN(CC(C)C(=O)c2ccccc2)CC1)c1ccccc1 (stereo not given)	10 µM (active)
C#CCN[C@@H]1CCc2ccccc21	inactive
CCNC(=O)NCc1cccc(Cl)c1	inactive
CC1CCc2c(N3CCC(O)CC3)c(F)cc3c(=O)c(C(=O)O)cn1c23 (stereo not given)	inactive
O=C(Cn1ccnc1[N+](=O)[O-])NCc1ccccc1	inactive
CCC[C@@H]1C[C@@H](C(=O)N[C@@H]([C@H]2O[C@H](SC)[C@H](O)[C@@H](O)[C@H]2O)[C@@H](C)O)N(C)C1	inactive
O=C(CN1CCNCC1)NC1CCCCC1	inactive
Nc1nc(-c2ccccc2)c(Br)c(=O)[nH]1	inactive
Cn1nnc2c(C(N)=O)ncn2c1=O	inactive
O=C(O)[C@H](O)c1ccccc1	inactive
COc1ccc2c(c1)c1c3n2CCN(C)C3=NCC1	inactive
C[C@]12CCC(=O)C=C1CC[C@H]1[C@@H]3CC[C@](O)(C(=O)CO)[C@@]3(C)C[C@H](O)[C@@]12F	inactive
O=NN(CCCl)C(=O)NC1CCCCC1	inactive
CN(C)CCCO[C@@H]1[C@H]2OC(C)(C)O[C@H]2O[C@@H]1C(O)CO (stereo not given in full)	inactive
CC1(C)Oc2ccc(C#N)cc2[C@@H](N2CCCC2=O)[C@@H]1O	inactive
C=CCN1C[C@H](C(=O)N(CCCN(C)C)C(=O)NCC)C[C@@H]2c3cccc4[nH]cc(c34)C[C@H]21	15.8 µM (active)
O=C(NCN1CCOCC1)c1cnccn1	inactive
OC[C@H]1O[C@@H](O[C@@H]2[C@@H](CO)O[C@](O)(CO)[C@H]2O)[C@H](O)[C@@H](O)[C@H]1O	inactive
c1ccc2c(CC3=NCCN3)cccc2c1	inactive
